In publication PMC7862700, “An all-to-all approach to the identification of sequence-specific readers for epigenetic DNA modifications on cytosine”:

Tests used:
Assay in all cases: DAPPL (digital affinity profiling via proximity ligation, sequencing); 10 mM Tris-HCl pH 7.5, 50 mM NaCl, 1 mM DTT, 4% glycerol, room temperature, 30 min; GST-TFs on glutathione beads, 16-mer random dsDNA library, 0.1% formaldehyde crosslink after washing; high values mean tight binding
Conditions in all cases: protein: recombinant; tags: N-terminal GST; dsDNA, one strand shown
ETS2 = molecular target: T1, ETS2 (Homo sapiens, UniProt P15036 1-469)
T1 sequence: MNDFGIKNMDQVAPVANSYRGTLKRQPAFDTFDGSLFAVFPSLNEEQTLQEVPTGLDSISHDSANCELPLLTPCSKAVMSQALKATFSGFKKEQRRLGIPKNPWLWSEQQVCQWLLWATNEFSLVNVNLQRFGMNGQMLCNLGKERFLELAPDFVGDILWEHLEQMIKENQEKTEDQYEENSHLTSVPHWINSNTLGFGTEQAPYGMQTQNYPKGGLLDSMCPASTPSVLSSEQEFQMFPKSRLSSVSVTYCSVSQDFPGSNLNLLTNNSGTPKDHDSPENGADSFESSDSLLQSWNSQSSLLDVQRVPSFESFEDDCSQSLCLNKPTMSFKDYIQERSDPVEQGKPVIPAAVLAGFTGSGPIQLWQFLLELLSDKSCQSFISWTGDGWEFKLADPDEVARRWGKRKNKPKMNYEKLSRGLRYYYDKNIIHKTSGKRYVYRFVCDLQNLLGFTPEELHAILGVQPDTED
Outline: (§1)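 Human transcription factors fused to GST were expressed in yeast, captured on glutathione beads, given DNA barcodes and pooled with a GST-only negative control. Pools were incubated with 200 nmole of a 16-mer random double-stranded DNA library in Tris/NaCl/DTT/glycerol buffer at room temperature for 30 min. They were then washed, crosslinked with 0.1% formaldehyde, proximity-ligated (BsaI/T4 ligase, 1 h, 37 °C), PCR-amplified and sequenced on an Illumina NextSeq500. Binding signal is each 6-mer's read frequency for a factor divided by its frequency for the GST control.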

SPDEF = molecular target: T2, SPDEF (Homo sapiens, UniProt O95238 1-335)
T2 sequence: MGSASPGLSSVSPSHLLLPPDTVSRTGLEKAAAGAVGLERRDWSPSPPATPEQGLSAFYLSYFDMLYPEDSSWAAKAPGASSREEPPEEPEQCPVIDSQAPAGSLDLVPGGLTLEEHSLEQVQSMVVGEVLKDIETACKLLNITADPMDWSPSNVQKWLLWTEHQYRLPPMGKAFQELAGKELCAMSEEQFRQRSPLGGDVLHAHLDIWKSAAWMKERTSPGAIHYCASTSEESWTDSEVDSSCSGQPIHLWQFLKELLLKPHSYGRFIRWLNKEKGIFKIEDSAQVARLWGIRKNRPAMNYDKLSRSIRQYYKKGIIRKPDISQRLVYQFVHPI
Outline: as §1

ETV3 = molecular target: T3, ETV3 (Homo sapiens, UniProt P41162-2 1-143)
T3 sequence: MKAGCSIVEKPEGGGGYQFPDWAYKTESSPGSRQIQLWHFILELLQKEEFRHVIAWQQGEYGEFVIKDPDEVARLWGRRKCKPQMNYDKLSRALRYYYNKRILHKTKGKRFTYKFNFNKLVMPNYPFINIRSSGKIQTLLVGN
Outline: as §1

CRX = CRX (Homo sapiens, UniProt O43186 1-299)
Outline: as §1

GABPA = molecular target: T4, GABPA (Homo sapiens, UniProt Q06546 1-454)
T4 sequence: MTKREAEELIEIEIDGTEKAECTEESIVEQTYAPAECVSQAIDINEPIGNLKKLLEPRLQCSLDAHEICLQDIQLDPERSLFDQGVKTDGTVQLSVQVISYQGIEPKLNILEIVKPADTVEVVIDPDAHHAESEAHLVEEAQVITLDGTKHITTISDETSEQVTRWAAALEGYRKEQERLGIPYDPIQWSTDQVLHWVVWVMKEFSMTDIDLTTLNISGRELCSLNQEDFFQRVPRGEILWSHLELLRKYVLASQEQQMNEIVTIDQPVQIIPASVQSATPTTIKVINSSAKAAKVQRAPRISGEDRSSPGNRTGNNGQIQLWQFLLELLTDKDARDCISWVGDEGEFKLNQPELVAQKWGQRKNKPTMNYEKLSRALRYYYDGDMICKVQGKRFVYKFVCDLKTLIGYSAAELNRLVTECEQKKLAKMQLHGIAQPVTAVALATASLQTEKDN
Outline: as §1

ERG = molecular target: T5, ERG (Homo sapiens, UniProt P11308 1-479)
T5 sequence: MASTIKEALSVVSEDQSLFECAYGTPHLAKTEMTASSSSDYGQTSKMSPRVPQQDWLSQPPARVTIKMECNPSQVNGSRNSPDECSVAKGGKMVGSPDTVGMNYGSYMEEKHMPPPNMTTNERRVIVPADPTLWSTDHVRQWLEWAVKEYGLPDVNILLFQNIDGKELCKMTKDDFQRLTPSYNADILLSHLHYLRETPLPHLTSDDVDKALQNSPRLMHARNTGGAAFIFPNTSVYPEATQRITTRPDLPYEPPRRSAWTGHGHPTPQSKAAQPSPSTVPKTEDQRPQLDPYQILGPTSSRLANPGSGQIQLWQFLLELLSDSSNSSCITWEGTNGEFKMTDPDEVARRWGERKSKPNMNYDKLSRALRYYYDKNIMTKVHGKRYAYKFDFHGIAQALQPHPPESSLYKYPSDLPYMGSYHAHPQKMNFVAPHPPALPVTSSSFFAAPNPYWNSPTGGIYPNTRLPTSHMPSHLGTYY
Outline: as §1

FEV = molecular target: T6, FEV (Homo sapiens, UniProt Q99581 1-238)
T6 sequence: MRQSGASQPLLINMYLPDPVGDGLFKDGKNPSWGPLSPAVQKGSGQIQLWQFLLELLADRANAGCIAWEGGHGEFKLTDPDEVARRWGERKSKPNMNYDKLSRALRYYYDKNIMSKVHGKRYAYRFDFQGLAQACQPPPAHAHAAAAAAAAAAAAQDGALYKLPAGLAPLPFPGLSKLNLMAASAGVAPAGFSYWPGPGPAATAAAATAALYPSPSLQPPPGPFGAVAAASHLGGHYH
Outline: as §1

ELF5 = molecular target: T7, ELF5 (Homo sapiens, UniProt Q9UKW6-2 1-255)
T7 sequence: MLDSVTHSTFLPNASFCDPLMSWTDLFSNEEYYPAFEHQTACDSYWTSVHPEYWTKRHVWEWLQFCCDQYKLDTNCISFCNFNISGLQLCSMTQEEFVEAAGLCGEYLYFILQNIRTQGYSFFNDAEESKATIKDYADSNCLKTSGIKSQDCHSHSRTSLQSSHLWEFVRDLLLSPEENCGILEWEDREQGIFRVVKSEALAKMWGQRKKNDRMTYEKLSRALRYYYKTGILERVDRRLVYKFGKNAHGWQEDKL
Outline: as §1

ELF3 = molecular target: T8, ELF3 (Homo sapiens, UniProt P78545 1-371)
T8 sequence: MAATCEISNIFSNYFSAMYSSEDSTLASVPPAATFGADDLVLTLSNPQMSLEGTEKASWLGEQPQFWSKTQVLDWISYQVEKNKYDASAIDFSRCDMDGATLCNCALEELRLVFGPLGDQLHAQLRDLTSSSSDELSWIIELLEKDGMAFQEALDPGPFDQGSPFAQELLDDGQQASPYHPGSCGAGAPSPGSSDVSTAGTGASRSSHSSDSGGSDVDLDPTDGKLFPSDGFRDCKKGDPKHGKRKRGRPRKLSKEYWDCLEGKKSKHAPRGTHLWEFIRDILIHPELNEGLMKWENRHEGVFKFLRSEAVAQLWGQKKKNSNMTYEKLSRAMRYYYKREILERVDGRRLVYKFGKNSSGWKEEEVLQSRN
Outline: as §1

ERF = molecular target: T9, ERF (Homo sapiens, UniProt P50548 1-548)
T9 sequence: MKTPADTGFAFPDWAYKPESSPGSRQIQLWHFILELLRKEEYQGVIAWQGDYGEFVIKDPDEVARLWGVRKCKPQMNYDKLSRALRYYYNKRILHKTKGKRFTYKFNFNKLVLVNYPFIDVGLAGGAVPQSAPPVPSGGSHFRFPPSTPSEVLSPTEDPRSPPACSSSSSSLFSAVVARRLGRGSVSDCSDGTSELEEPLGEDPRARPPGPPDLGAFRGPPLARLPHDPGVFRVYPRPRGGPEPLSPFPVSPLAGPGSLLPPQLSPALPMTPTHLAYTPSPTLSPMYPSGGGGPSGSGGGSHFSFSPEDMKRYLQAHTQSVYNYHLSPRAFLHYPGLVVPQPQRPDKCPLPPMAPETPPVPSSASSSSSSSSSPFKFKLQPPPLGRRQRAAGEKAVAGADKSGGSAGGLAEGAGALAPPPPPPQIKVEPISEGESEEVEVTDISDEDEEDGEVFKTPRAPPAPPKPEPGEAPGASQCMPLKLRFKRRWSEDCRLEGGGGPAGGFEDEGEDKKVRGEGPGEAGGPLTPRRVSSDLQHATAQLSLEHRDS
Outline: as §1

SPI1 = SPI1 (Homo sapiens, UniProt P17947 1-270)
Outline: as §1

Chain of CRX (O43186 whole entry): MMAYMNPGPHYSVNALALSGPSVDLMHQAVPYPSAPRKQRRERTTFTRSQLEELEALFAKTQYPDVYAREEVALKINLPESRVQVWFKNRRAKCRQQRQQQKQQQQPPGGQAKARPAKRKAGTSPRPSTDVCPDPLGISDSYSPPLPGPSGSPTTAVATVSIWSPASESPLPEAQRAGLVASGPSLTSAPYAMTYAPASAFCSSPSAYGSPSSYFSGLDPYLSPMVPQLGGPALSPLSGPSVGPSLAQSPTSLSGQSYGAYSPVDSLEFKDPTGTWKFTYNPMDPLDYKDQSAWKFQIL

CCTAGT
binding signal (ETS2): 1.06 fold enrichment (6-mer frequency, TF over GST control)

CGGCAC
binding signal (SPDEF): 1.02 fold enrichment (6-mer frequency, TF over GST control) | binding signal (ETV3): 1.03 fold enrichment (6-mer frequency, TF over GST control)

CCGTTA
binding signal (SPDEF): 1.04 fold enrichment (6-mer frequency, TF over GST control)

GCGGCT
binding signal (ETV3): 1 fold enrichment (6-mer frequency, TF over GST control)

AGCCGA
binding signal (CRX): 1.08 fold enrichment (6-mer frequency, TF over GST control)

ATCAGG
binding signal (CRX): 1.04 fold enrichment (6-mer frequency, TF over GST control)

AGCTTG
binding signal (GABPA): 1.02 fold enrichment (6-mer frequency, TF over GST control) | binding signal (CRX): 1.04 fold enrichment (6-mer frequency, TF over GST control)

AGGATA
binding signal (ERG): 1.06 fold enrichment (6-mer frequency, TF over GST control) | binding signal (FEV): 1.01 fold enrichment (6-mer frequency, TF over GST control) | binding signal (CRX): 1.14 fold enrichment (6-mer frequency, TF over GST control) | binding signal (SPDEF): 1.31 fold enrichment (6-mer frequency, TF over GST control) | binding signal (ELF5): 1.17 fold enrichment (6-mer frequency, TF over GST control) | binding signal (ETV3): 1.06 fold enrichment (6-mer frequency, TF over GST control)

TCATAG
binding signal (ELF3): 1.04 fold enrichment (6-mer frequency, TF over GST control) | binding signal (ERF): 1 fold enrichment (6-mer frequency, TF over GST control)

GGGGAT
binding signal (CRX): 1.21 fold enrichment (6-mer frequency, TF over GST control)

GTGCAC
binding signal (SPI1): 1.07 fold enrichment (6-mer frequency, TF over GST control) | binding signal (ELF3): 1.02 fold enrichment (6-mer frequency, TF over GST control)

TAGCCG
binding signal (CRX): 1.05 fold enrichment (6-mer frequency, TF over GST control)
